Test results reported in PubChem BioAssay (Tox21).
Where “and” joins values, the source holds several entries; their conditions need not be identical. Equal values may be shown once. Inconclusive results are not listed. Some structures have more than one record in an assay (separate samples or runs), and their calls can disagree. Calls of active or inactive are those of the source. Unless noted, the call rests on the fitted dose curve; in most records, active means well fitted curve in the direction sought with a large enough effect in the repeat runs; inconclusive means weak or mixed curves; inactive means no such curve, though single readings can be large; an effect the other way counts as inactive or inconclusive.

Columns and labels:
[1] = qHTS assay to identify small molecule antagonists of the estrogen receptor alpha (ER-alpha) signaling pathway using the BG1 cell line in the presence of 0.1 nM 17-beta-estradiol - cell viability counter screen (AID 1259241); further: nearly all actives have a fitted effect of over 40% in size; further: potency means the concentration at half of the fitted maximal effect
Outline: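 Viability in VM7Luc4E2 cells after 22 hr compound exposure under 0.1 nM 17beta-estradiol stimulation, by CellTiter-Fluor.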

[2] = qHTS assay to identify small molecule antagonists of the androgen receptor (AR) signaling pathway using the MDA cell line in the presence of 0.5 nM R1881 - cell viability counter screen (AID 1259242); further: nearly all actives have a fitted effect of over 45% in size; further: potency means the concentration at half of the fitted maximal effect
Outline: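 qHTS format. MDA-kb2 (MMTV-luc, AR/GR responsive) + cpd + 0.5 nM R1881 final, 16 hr 37C/0% CO2 → CellTiter-Fluor 30 min → fluorescence intensity.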

[3] = molecular target: Estrogen receptor (Homo sapiens) (UniProt P03372); assay: qHTS assay to identify small molecule antagonists of the estrogen receptor alpha (ER-alpha) signaling pathway using the BG1 cell line in the presence of 0.1 nM 17-beta-estradiol (AID 1259244); further: nearly all actives have a fitted effect of over 50% in size; further: potency means the concentration at half of the fitted maximal effect
Outline: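 Reporter is a stably transfected luciferase under four estrogen responsive elements in VM7Luc4E2 cells expressing native full-length ER-alpha; inhibition of 0.1 nM (final) 17beta-estradiol-driven signal over 22 h is read by luminescence.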

[4] = qHTS assay to identify small molecule phospholipidosis (PLD) inducers (AID 1259344; active means well fitted curve in the direction sought with a large enough effect; an effect the other way counts as inactive or inconclusive)
Outline: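 After 4 h attachment on collagen I, HepG2 cells were dosed with compound alongside LipidTOX Red, kept 24 h at 37 C, fixed, and imaged for lamellar phospholipid pits.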

[5] = qHTS assay to identify small molecule HDAC inhibitors (AID 1259364); further: potency means the concentration at half of the fitted maximal effect;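 further: wild-type HCT-116 cells with endogenous class I/II HDAC activity; nearly all actives have a fitted effect of over 45% in size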
Outline: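 Quantitative high-throughput format: overnight-seeded HCT-116 cells got compounds for 2 hr at 37C; HDAC-Glo I/II reagent added, 30 min RT, luminescence measured.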

[6] = qHTS assay to identify small molecule HDAC inhibitors - cell viability counter screen (AID 1259365); further: series mostly up to about 92 µM; nearly all actives have a fitted effect of over 50% in size
Outline: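 Cytotoxicity was gauged in wild-type HCT-116 cells after a brief 2hr treatment with DMSO-dissolved compounds at 37C and 5% CO2, using CellTiter-Glo luminescence developed for 30min at room temperature.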

[7] = qHTS assay to identify small molecule agonists of the sonic hedgehog signaling (Shh) pathway - cell viability counter screen (AID 1259366); further: nearly all actives have a fitted effect of over 50% in size
Outline: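 Stable Gli1-Luc NIH/3T3 clone, 2,000 cells/well. Compound exposure 24hr at 37C. Read-out: CellTiter-Fluor fluorescence.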

[8] = qHTS assay to identify small molecule antagonists of the sonic hedgehog signaling (Shh) pathway - cell viability counter screen (AID 1259367); further: nearly all actives have a fitted effect of over 55% in size; further: potency means the concentration at half of the fitted maximal effect
Outline: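 Conditioned medium drove Shh signaling in 3T3 Gli1-Luc cells exposed to compounds at 37C and 5% CO2. Viability was determined from CellTiter-Fluor fluorescence, with reagent incubated 1 hr after 23 hr of treatment.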

[9] = qHTS assay to identify small molecule agonists of the sonic hedgehog signaling (Shh) pathway (AID 1259368; calls by dose curve;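 further: NIH/3T3-derived 3T3Gli1-Luc cells carrying a stable Gli1-driven firefly luciferase reporter; series mostly up to about 92 µM; nearly all actives have a fitted effect of over 15% in size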)
Outline: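 Quantitative high-throughput format using a Gli1-driven firefly luciferase reporter line derived from NIH/3T3 cells. After a 24 hr compound treatment at 37 C and 5% CO2, luminescence reported Gli1 response element activity.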

[10] = qHTS assay to identify small molecule antagonists of the sonic hedgehog signaling (Shh) pathway (AID 1259369; calls by dose curve; further: nearly all actives have a fitted effect of over 45% in size; further: potency means the concentration at half of the fitted maximal effect)
Outline: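 Stable Gli1-Luc reporter NIH/3T3 clone; quantitative HTS in stimulated mode with conditioned medium. Luminescence measured after 24hr compound treatment at 37 C.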

[11] = molecular target: Estrogen receptor beta (Homo sapiens) (UniProt Q92731); assay: qHTS assay to identify small molecule agonists of the estrogen receptor beta (ER-beta) signaling pathway (AID 1259377; active means well fitted activation curve with a large enough effect in the signal ratio in the repeat runs, not every such curve was filed as active; the % refers to the signal ratio)
Outline: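 Measured by fluorescence intensity from a B/G FRET beta-lactamase substrate (2 h, room temperature) in ER-beta-UAS-bla HEK293T cells treated with DMSO-dissolved compounds for 16 hr at 37C and 5% CO2.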

[12] = molecular target: Estrogen receptor beta (Homo sapiens) (UniProt Q92731); assay: qHTS assay to identify small molecule antagonists of the estrogen receptor beta (ER-beta) signaling pathway (AID 1259378; active means well fitted inhibition curve with a large enough effect in the signal ratio in the repeat runs, not every such curve was filed as active; the % refers to the signal ratio)
Outline: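 ER-beta-UAS-bla HEK293T (GripTite) cells in 2% charcoal-stripped FBS medium were preincubated 6 hr at 37C, dosed with compound, then stimulated with 1 nM E2 (final) for 16 hr; beta-lactamase reporter read by B/G FRET fluorescence after 2 hr substrate loading.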

[13] = qHTS assay to identify small molecule agonists of the estrogen receptor beta (ER-beta) signaling pathway - cell viability counter screen (AID 1259380); further: nearly all actives have a fitted effect of over 30% in size; further: potency means the concentration at half of the fitted maximal effect
Outline: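 Steps: plate ER-beta-UAS-bla HEK293T cells, rest 6 hr; add compounds in DMSO; incubate 16 hr at 37C, 5% CO2; add FRET substrate 2 hr; add CellTiter-Glo, wait 30 min at room temperature; read luminescence.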

[14] = qHTS assay to identify small molecule antagonists of the estrogen receptor beta (ER-beta) signaling pathway - cell viability counter screen (AID 1259382); further: nearly all actives have a fitted effect of over 55% in size; further: potency means the concentration at half of the fitted maximal effect
Outline: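 Viability is scored by CellTiter-Glo luminescence (30 min, room temperature) in ER-beta-UAS-bla HEK293T wells already read for reporter fluorescence. Compound exposure lasts 16 hr at 37C alongside 1nM 17-beta-estradiol in charcoal-stripped serum medium.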

[15] = molecular target: Estrogen receptor (Homo sapiens) (UniProt P03372); assay: qHTS assay to identify small molecule agonists of the estrogen receptor alpha (ER-alpha) signaling pathway in the presence of an antagonist (AID 1259383; calls by dose curve; further: nearly all actives have a fitted effect of over 15% in size; further: potency means the concentration at half of the fitted maximal effect; on activation: top concentration of the series differs between compounds)
Outline: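 Readout was ERE-driven luciferase luminescence in VM7Luc4E2 cells, which express full-length ER-alpha endogenously. Compounds were tested at 15 concentrations for 22hr alongside 10.0nM ICI-182,780 (final concentration).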

[16] = qHTS assay to identify small molecule agonists or antagonists of the thyroid stimulating hormone receptor (TSHR) signaling pathway - wild type cell line counter screen (AID 1259384; calls by dose curve)
Outline: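 Wild-type HEK293 cells were plated 18 h at 37 C/5% CO2, pin-dosed with compound plus Ro20-1724 medium, held 30 min at room temperature, then given cAMP-d2 and anti-cAMP-cryptate; fluorescence was read after 1 h. Fifteen concentrations, triplicate.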

[17] = molecular target: Thyrotropin receptor (Homo sapiens) (UniProt P16473); assay: qHTS assay to identify small molecule antagonists of the thyroid stimulating hormone receptor (TSHR) signaling pathway (AID 1259385; calls by dose curve; further: nearly all actives have a fitted effect of over 20% in size)
Outline: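 TSHR-HEK293 cells were plated and held 18 h at 37C/5% CO2, then given compound plus Ro20-1724 and stimulated with TSH at 1.5 ng/mL final. After 30 min at room temperature, cAMP was detected with cAMP-d2/anti-cAMP-cryptate (1 h) by fluorescence.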

[18] = qHTS assay to identify small molecule agonists of the estrogen receptor alpha (ER-alpha) signaling pathway in the presence of an antagonist - cell viability counter screen (AID 1259386);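 further: cells exposed to compounds for 22 h at 37 °C before the viability read; nearly all actives have a fitted effect of over 30% in size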; further: potency means the concentration at half of the fitted maximal effect
Outline: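 In this counter screen, compound effects on VM7Luc4E2 viability were tested in the presence of the antagonist ICI-182,780 at 10.0nM final. Compounds were dosed at 15 concentrations, exposure lasted 22hr, and the CellTiter-Fluor signal was read.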

[19] = molecular target: Androgen receptor (Homo sapiens) (UniProt P10275); assay: qHTS assay to identify small molecule antagonists of the androgen receptor (AR) signaling pathway using the MDA cell line in the presence of 0.5 nM R1881 (AID 1259243); further: nearly all actives have a fitted effect of over 50% in size; further: potency means the concentration at half of the fitted maximal effect
Outline: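 Antagonist mode quantitative HTS in MDA-kb2 MMTV-luciferase cells, agonist R1881 at 0.5 nM final, 16 hr exposure at 37C and 0% CO2, luminescent detection.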

[20] = qHTS assay to identify small molecule agonists of the androgen receptor (AR) signaling pathway in the presence of an antagonist - cell viability counter screen (AID 1259379); further: nearly all actives have a fitted effect of over 25% in size; further: potency means the concentration at half of the fitted maximal effect
Outline: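 Nilutamide-containing (3.0uM final) MDA-kb2 cultures, 3,000 cells/well, were treated with compounds across 15 concentrations. After 16 hr at 37C with no CO2, cell viability was determined by CellTiter-Fluor fluorescence in the luciferase assay wells.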

Measured: Potency

Estrogen receptor (Homo sapiens), sequence (P03372 whole entry, looked up): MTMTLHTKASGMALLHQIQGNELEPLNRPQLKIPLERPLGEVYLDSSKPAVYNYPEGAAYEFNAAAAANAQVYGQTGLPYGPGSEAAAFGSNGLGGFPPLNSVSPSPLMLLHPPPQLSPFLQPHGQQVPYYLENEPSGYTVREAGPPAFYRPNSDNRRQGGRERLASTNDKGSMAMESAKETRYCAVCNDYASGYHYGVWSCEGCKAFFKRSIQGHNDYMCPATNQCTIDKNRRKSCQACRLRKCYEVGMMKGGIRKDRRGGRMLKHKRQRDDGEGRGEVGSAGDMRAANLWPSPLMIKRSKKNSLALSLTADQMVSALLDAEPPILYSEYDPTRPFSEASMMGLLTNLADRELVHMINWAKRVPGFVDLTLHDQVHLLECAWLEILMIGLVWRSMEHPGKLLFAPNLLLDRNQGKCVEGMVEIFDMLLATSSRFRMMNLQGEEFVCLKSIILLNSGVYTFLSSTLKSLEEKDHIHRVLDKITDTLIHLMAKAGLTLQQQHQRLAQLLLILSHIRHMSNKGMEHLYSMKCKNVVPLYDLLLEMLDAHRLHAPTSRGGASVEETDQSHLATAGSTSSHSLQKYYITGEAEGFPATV
Androgen receptor (Homo sapiens), sequence (P10275 whole entry, looked up): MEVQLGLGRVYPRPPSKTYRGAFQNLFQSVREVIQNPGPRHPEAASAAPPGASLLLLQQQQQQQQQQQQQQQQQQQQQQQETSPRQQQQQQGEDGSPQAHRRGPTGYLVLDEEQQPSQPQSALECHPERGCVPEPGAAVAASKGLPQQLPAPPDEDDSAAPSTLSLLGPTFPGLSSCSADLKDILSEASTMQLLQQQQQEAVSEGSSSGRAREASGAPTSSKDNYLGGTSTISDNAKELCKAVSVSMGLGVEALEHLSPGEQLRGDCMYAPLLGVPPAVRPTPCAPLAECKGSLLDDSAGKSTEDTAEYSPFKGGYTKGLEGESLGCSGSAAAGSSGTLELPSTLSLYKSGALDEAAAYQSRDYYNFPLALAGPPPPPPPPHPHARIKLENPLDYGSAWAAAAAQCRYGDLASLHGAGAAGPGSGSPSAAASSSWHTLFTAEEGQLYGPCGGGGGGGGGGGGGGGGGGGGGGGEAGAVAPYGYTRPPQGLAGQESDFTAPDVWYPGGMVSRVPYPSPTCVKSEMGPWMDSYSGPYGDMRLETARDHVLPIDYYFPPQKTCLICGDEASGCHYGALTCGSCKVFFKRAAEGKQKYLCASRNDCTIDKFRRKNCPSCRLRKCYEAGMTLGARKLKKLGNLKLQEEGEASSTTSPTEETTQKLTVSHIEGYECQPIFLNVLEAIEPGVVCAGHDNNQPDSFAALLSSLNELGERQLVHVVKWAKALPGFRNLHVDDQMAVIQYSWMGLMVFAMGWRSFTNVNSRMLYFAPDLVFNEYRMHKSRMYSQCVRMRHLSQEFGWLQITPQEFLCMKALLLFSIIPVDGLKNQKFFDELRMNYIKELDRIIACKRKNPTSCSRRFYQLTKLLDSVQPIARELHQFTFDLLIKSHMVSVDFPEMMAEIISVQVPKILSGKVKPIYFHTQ
Thyrotropin receptor (Homo sapiens), sequence (P16473 whole entry, looked up): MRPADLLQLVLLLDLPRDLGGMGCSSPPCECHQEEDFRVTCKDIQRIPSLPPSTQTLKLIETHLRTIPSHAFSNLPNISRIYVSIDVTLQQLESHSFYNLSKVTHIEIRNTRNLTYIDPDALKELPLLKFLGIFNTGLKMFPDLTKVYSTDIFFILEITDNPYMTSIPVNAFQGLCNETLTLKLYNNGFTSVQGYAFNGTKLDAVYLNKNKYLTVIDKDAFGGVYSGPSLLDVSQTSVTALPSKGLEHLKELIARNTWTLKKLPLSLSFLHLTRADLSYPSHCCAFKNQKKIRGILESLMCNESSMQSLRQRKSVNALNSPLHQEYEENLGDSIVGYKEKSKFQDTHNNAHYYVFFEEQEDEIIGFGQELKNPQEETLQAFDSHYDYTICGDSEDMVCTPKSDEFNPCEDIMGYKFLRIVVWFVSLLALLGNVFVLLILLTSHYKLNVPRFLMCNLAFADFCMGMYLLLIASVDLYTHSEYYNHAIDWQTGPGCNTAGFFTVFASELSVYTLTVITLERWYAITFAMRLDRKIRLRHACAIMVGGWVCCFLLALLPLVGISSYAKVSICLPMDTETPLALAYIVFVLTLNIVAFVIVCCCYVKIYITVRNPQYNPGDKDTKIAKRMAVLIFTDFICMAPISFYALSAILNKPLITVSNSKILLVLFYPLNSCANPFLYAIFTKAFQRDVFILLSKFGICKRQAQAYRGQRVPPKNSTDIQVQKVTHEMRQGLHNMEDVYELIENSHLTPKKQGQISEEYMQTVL
Estrogen receptor beta (Homo sapiens), sequence (Q92731 whole entry, looked up): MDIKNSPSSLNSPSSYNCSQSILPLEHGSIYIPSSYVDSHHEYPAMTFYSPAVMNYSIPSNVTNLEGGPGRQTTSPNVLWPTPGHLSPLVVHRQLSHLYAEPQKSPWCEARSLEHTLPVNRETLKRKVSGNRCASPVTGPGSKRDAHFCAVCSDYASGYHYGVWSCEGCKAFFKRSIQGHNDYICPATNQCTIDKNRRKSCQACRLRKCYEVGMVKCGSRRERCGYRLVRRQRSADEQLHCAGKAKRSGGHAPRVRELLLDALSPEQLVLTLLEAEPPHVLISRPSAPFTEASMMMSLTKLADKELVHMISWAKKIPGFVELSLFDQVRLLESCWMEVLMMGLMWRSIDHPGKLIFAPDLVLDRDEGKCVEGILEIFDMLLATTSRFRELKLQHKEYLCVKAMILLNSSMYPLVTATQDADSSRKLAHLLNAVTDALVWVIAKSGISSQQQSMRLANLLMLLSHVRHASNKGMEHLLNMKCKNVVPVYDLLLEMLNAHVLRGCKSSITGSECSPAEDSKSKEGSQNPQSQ

CC(C)NC(C)C
not listed: [19] | [20]
inactive: all other assays above

CCCCC(CC)COC(=O)c1ccc(C(=O)OCC(CC)CCCC)c(C(=O)OCC(CC)CCCC)c1 (stereo not drawn)
not listed: [3] | [4] | [5] | [11] | [12] | [15] | [16]
inactive: all other assays above

CCC(=O)O[C@H]1CC[C@H]2[C@@H]3CCC4=CC(=O)CC[C@]4(C)[C@H]3CC[C@]12C
61.1 µM (active) and inactive: [14]
active: [10] 30.6 µM and 18.8 µM | [13] 68.6 µM | [15] 7.7 µM and 9.44 µM
not listed: [4] | [5] | [7] | [11] | [12]
inactive: all other assays above

O=[N+]([O-])c1ccc(O)c([N+](=O)[O-])c1
active: [1] 30.8 µM and 27.3 µM | [2] 24.4 µM and 27.3 µM | [19] 30.8 µM and 54.5 µM | [3] 48.8 µM and 48.6 µM | [8] 48.8 µM | [10] 30.8 µM and 30.6 µM | [20] 48.8 µM and 48.6 µM | [18] 30.8 µM and 27.3 µM
not listed: [4] | [5] | [7] | [16]
inactive: all other assays above

CCCCNC(=O)n1c(NC(=O)OC)nc2ccccc21
active: [5] 21.6 µM and 19.3 µM
30.5 µM (active) and inactive: [10]
60.8 µM (active) and inactive: [8]
not listed: [4] | [11]
inactive: all other assays above

CCOc1cc(Oc2ccc(C(F)(F)F)cc2Cl)ccc1[N+](=O)[O-]
not listed: [4] | [16] | [19] | [20]
inactive: all other assays above

CC(C)Oc1cc(-n2nc(C(C)(C)C)oc2=O)c(Cl)cc1Cl
active: [19] 54.5 µM | [3] 61.1 µM
not listed: [4] | [12] | [20]
inactive: all other assays above

Nc1ccncc1
not listed: [20]
inactive: all other assays above

COP(=S)(OC)Oc1cc(Cl)c(Cl)cc1Cl
54.1 µM (active) and inactive: [19]
inactive: all other assays above

CCCCCCCCC(=O)NCc1ccc(O)c(OC)c1
12.2 µM (active) and inactive: [10]
not listed: [5] | [11] | [12] | [19] | [20]
inactive: all other assays above

CCN(CC)C(=O)/C(Cl)=C(\C)OP(=O)(OC)OC
not listed: [5] | [11] | [12] | [16] | [20]
inactive: all other assays above

CC(C)(OOC(C)(C)c1ccccc1)c1ccccc1
active: [19] 24 µM
not listed: [3] | [4] | [12] | [15]
inactive: all other assays above
